From PubChem BioAssay AID493169 (National Center for Advancing Translational Sciences (NCATS), 2011)
Records with an inconclusive call do not appear. Values without a mark were called inactive. The source made the active and inactive calls. The call rests on the fitted dose curve; in most records, active means well fitted inhibition curve with a large enough effect; inconclusive means small, poorly fitted or top-dose-only effect; inactive means flat fitted curve, though single readings scatter.

test: CHOP2 Reporter Counterscreen Assay for Inhibitors of Ubiquitin-specific Protease USP2a; settings: purified enterokinase, fluorogenic substrate, 485/531 nm; series mostly up to 38.3 µM; activity change, negative = inhibition: at the top concentration;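 further: activated enterokinase alone at 50 pM in a cell-free format rather than USP2a or CHOP2; nearly all actives have a fitted effect of over 55% in size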
Source text: NIH Molecular Libraries Probe Centers Network [MLPCN] NIH Chemical Genomics Center [NCGC] MLPCN Grant: XO1-MH079852-01 PI Name: Nicholson, Ben. Progenra Inc, Malvern, PA NCGC Assay Overview: Homeostasis of cellular proteins is maintained through a combination of synthesis and degradation. The pathway that accounts for the majority of protein degradation is the ubiquitin-proteasomal pathway. Ubiquitin (Ub) is highly conserved in all cells and the generation of a multi-Ub chain typically targets proteins for degradation by the proteasome. However, ubiquitination is highly reversible and dynamic. Deubiquitination, the reverse process, is catalyzed through the action of enzymes referred to as isopeptidases or deubiquitinating enzymes (DUBs). This group of enzymes is collectively responsible for maintaining adequate pools of free ubiquitin and regulating the ubiquitination status of cellular proteins. The class of DUBs referred to as the ubiquitin-specific proteases (USP) family functions endoproteolytically to cleave Ub chains from a wide range of protein substrates. USP2a deubiquitinates fatty acid synthase (FASN) which has recently been identified as an emerging oncology target. To identify inhibitors of USP2a a cell-free assay was employed. This assay is a counterscreen against the reporter enzyme used to measure USP2a activity in the primary qHTS assay. The reporter enzyme is a protease (enterokinase, EK; EC 3.4.21.9), which is activated when a Ub sequence is cleaved by USP2a. The counterscreen assay is performed in the same buffer and conditions as the primary USP2a coupled assay but uses fully activated EK alone. The assay gives a fluorescent read-out at excitation/emission wavelengths of 485/531. The assay was provided by Progenra, Inc. and has been licensed for sale by LifeSensors, Inc.
NCGC Assay Protocol: The assay buffer, prepared fresh at the day of the assay, contains 20mM Tris-HCl pH 8.0, 2mM CaCl2, 2mM beta-Mercaptoethanol, 0.05% CHAPS. 3uL of 100 pM EK (50 pM final) was dispensed into a medium-binding black solid Kalypsys 1,536 well plate using the Kalypsys dispenser. The assay plate was then pinned with 23nL compounds in DMSO with the Kalypsys pintool in columns 5-48 (0.3% final DMSO concentration). The negative control was buffer/DMSO only in column 3. The assay plate is incubated at RT for 30min. Subsequently, 3uL of reporter substrate (25nM final) were dispensed into the plate using the Kalypsys dispenser. Plates were read after 10 min at RT on a ViewLux (Perkin Elmer) plate reader using the following wavelengths: Ex 485nm /Em 531nm. Data were normalized to the AC100 inhibition (buffer alone). Concentration-response curves were fitted to the normalized data and the concentration-response curves were then classified based on curve quality (r2), response magnitude and degree of measured activity. The time zero reading was used to flag fluorescence artifacts.
On the % scale 0 is the no-effect control and ±100 the full control effect; potency means the concentration at half of the fitted maximal effect.

SMILES | Potency | activity change, negative = inhibition [%]
O=C1CCCC2=C1C(c1ccco1)Nc1ccc3ccccc3c12 (stereo not given) | 7.94 µM (active) | 
CCOC(=O)COc1ccccc1/C=N/O |  | 0.129
COc1ccc(-c2csc(Nc3ccc(S(=O)(=O)Nc4cc(OC)nc(OC)n4)cc3)n2)cc1 |  | -19
COc1ccc(/C=C(\NC(=O)c2ccc(OC)c(OC)c2)C(=O)N2CCN(C)CC2)cc1 |  | -1.05
COc1ccc(OCC(=O)Nc2ccccc2OC)cc1 |  | 9.5
FC(F)(F)C1=Nc2cccc3cccc(c23)N1 |  | 2.43
CCN(C[C@H]1N[C@@](CC)(C(=O)OC)[C@H]2C(=O)N(Cc3ccccc3)C(=O)[C@@H]12)C(=O)Nc1ccc(C)cc1 |  | -3.12
CCOc1cc(/C=C/c2nc3cc(C)c(C)cc3s2)ccc1OCC(=O)N1CCOCC1 |  | 2.17
O=C1/C(=C/C=C/c2ccco2)SC(=S)N1NS(=O)(=O)c1ccccc1 | 3.55 µM (active) | 
O=C(CCc1nc(-c2ccccc2F)no1)NC1CCCCCC1 |  | 1.18
O=C(OCc1nc2ccccc2[n+]([O-])c1C(=O)c1ccccc1)c1cccs1 |  | 1.84
COC(=O)CSc1nc2c(c(-c3ccco3)c1C#N)CCCC2 |  | 4.87
Cc1ccc(C=Nc2ccccc2C(N)=O)cc1 |  | 3.57
COC(=O)c1c(NC(=O)c2cccnc2)sc(C)c1C |  | 3
COc1cc(/C=C/C(=O)OCC(=O)NC(=O)NCc2ccco2)ccc1OC(F)F |  | -19.8
O=C(CSc1ccc(Br)c2cccc(Cl)c12)Nc1ccc(S(=O)(=O)Nc2nccs2)cc1 | 11.2 µM (active) | 
Cc1cccc(N2CCN(C(=O)CCc3nc4ccccc4[nH]3)CC2C)c1 (stereo not given) |  | 4.52
O=[N+]([O-])c1cc(-c2nnc(Nc3ccccc3)c3ccccc23)ccc1N1CCOCC1 |  | -0.475
CSCC[C@H](NC(=O)C1CCN(S(=O)(=O)c2ccc(C)cc2)CC1)C(=O)NCc1ccco1 |  | -11.1
Cc1ccc(C(=O)COC(=O)CNC(=O)CN2C(=O)c3ccccc3C2=O)cc1 |  | 4.51

SMILES | Potency | activity change, negative = inhibition [%]
O=C(N/N=C1\CC(c2ccccc2)Oc2ccccc21)c1ccc(O)cc1 (stereo not given) |  | 4.04
COc1cc(-c2nc(-c3ccc4c(c3)-c3ccccc3S4(=O)=O)c(-c3ccccc3)[nH]2)cc(OC)c1O |  | 0.409
COc1ccc(Cl)cc1S(=O)(=O)Nc1cccc(C(=O)O)c1 |  | -0.065
Cc1n[nH]c(C)c1S(=O)(=O)N1CCCC(C(=O)Nc2nccs2)C1 (stereo not given) |  | 1.87
Cc1ccc(Nc2nc(N)nc(CN3CCN(C(=O)c4ccco4)CC3)n2)cc1Cl |  | -5.49
CCOc1ccc(-c2ccc(/C=C3/C(=N)N4C(C)=CSC4=NC3=O)o2)c([N+](=O)[O-])c1 |  | -15.5
O=C1CC(c2ccc(Cl)cc2)SC(N(c2ccccc2)c2ccccc2)=N1 (stereo not given) |  | 1.87
Cc1sc2nc(CN3CCN(c4ccc(O)cc4)CC3)[nH]c(=O)c2c1C |  | 0.0748
O=C(N/N=C/c1ccc(-c2ccc(S(=O)(=O)Nc3ncccn3)cc2)o1)c1cc2ccccc2cc1O | 3.98 µM (active) | 
CCOc1ccccc1N(CC(=O)NC(C)(C)C)C(=O)c1ccc(CN2CCOCC2)o1 |  | -0.122
Cn1c2ccccc2c2nnc(SC3CCOC3=O)nc21 (stereo not given) |  | 3.41
COc1cccc(N2CCN(C(=O)CN(C)S(=O)(=O)c3ccc4c(c3)CCC(=O)N4)CC2)c1 |  | 8.91
O=C(CNC(=O)C1CCCCC1)NC1=NCCS1 |  | 0.064
Cc1noc(NS(=O)(=O)c2ccc(N/C=C\C(=O)c3cccc4ccccc34)cc2)c1C |  | -4.93
O=C(CSc1nc(O)cc(=O)n1-c1ccccc1)NC1CCCCC1 |  | -0.765
Cn1c(=O)c(C(=O)Nc2ncccc2O)c(O)c2ccccc21 | 10 µM (active) | 
O=C(COc1ccccc1)NCc1nnc(SCC(=O)Nc2nccs2)n1-c1ccccc1 |  | -1.22
CC1=NN(c2ccc(C(=O)O)cc2)C(=O)/C1=C\c1ccc(OC(=O)c2cccs2)cc1 | 3.55 µM (active) | 
CC(C)(C)C1C=C(Sc2ccccc2)C(=O)O1 (stereo not given) |  | 2.04
COC(=O)c1[nH]c(=O)c2ccccc2c1OCc1ccccc1 |  | 3.7
